Cardio protect = protects H9c2 cardiomyocytes from peroxide injury. H2O2 injury protection, ATPLite, 2 h. protection from H2O2 cell death, % at 20 µM. 0.63% of 360,000 active;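 active = compounds giving at least 50% protection of heart cells from peroxide-induced death in the single-dose screen, raw or plate-pattern-corrected value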;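 note: 0% = DMSO wells with peroxide and 100% = DMSO wells without peroxide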
ARNT-TACC3 inh = disrupts binding between human ARNT and TACC3 | Q9Y6A5 | AlphaScreen His-ARNT PAS-B/GST-TACC3 binding, luminescence; TACC3 fragment carries E629A point mutation | inhibition, % at 9.99 µM | 0.66% of 390,000 active | AID 623870;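 active = mean inhibition of replicates at least 50% and at least half of replicates each reaching 50%; inconclusive = half or more replicates reach 50% but mean below 50%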;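 note: 0% = complete ARNT plus TACC3 wells and 100% = ARNT alone without TACC3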
Glyco luc inh = N-linked glycosylation inhibition; D54 ERlucT glycosylation luciferase reporter, 24 h; percent of 100 nM tunicamycin response; reporter increase, % at 12.5 µM; AID 588692; 0.23% of 360,000 active;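 active = mean luciferase reporter signal, scaled so untreated is 0 and the glycosylation-blocking control 100, at or above a set limit in every replicate; inconclusive = mean reaches the limit but not every replicate does; inactive = mean below the limit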;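 note: luciferase carries N-glycosylation sites so blocking glycosylation raises the light; 0% = median of neutral control wells and 100% = median of 100 nM tunicamycin wells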
Vif imaging = inhibitors of HIV Vif; inhibition, % at 7.49 µM; HEK293T cells, Vif self-association by quenched fluorescence, imaging, 24 h; 0.35% of 340,000 active; AID 602346; in the data active = inhibition above about 50%, passing the limit was not always enough; inconclusive = no clear call, values can overlap the other calls; inactive = below about 31%
aDG glyco up = increases alpha dystroglycan glycosylation; Pro5-aDG cells, alpha-DG glycosylation AlphaScreen (IIH6); 0% Pro5, 100% B10-LARGE cell signal; activation, % at 10 µM; 0.22% of 360,000 active;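 active = activation of at least 8% versus controls, or a plate z-score of at least 8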;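 note: Pro5 are CHO cells carrying HIG-tagged alpha-DG that lacks glycosylation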
ARNT Alpha ctr = interferes with AlphaScreen signal, flagging false ARNT-TACC3 hits | shares compounds with ARNT-TACC3 inh | His-ARNT PASB-GST AlphaScreen artifact counter-screen, luminescence | AC50, µM (top dose mostly 68 µM), inactives show at the top dose activity change, negative = signal decrease | 50% of 1,200 active;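 active = every separate test run was called active for a drop in luminescence, with AC50 within twice the top valid dose, actives reach about 71 µM in these data; inconclusive = the separate test runs disagree in their calls; inactive = all runs inactive, including signal change in the wrong direction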
Numbers without * were called inactive; i = inactive; ? = inconclusive; . = not tested or not shown; + = active, no number; [ ] = dose if it differs, or a comment. An excerpt weighted towards active compounds, which were near 1.7% of everything screened.

SMILES	Cardio protect	ARNT-TACC3 inh	Glyco luc inh	Vif imaging	aDG glyco up	ARNT Alpha ctr
O=C(Nc1nc(-c2ccccc2)cs1)c1cc(-c2ccccc2)on1	.	.	.	.	.	-2%[38 µM]
COc1ccc(O)c(/C=N\NC(=O)CCn2nnc3ccccc32)c1	40	51*	1	-4	1	-8%
COc1cccc(CNc2nc(-c3ccccn3)nnc2-c2ccccc2)c1	.	.	.	.	.	1.6µM*
O=C(NN=C(c1ccccc1)c1ccccn1)c1ccccc1	37	57*	-8	-2	-1	-21%
c1ccc(-c2nnc(-c3ccccn3)nc2NCC2CCOCC2)cc1	.	.	.	.	.	1.1µM*
O=C(C1=C(O)C(=O)N(Cc2ccccc2)C1c1ccncc1)c1ccco1 (configuration not stated)	-1	21*	1	10	0	-3%
Nc1nc(Cl)cc(N2CCCC2)n1	2	-1	2	-8	0	.
CC(=O)NC(c1ccc2ccccc2c1)c1ccc2cccnc2c1O (configuration not stated)	35	62*	-9	-7	-1	15µM*
O=C(C[C@H]1C[C@H]2c3cc(NC(=O)C4CCOCC4)ccc3O[C@H]2[C@@H](CO)O1)NCCc1ccccc1	.	-5	.	.	.	.
Cc1cc(C)c(S(=O)(=O)N2CCCC2=O)c(C)c1N(C)S(C)(=O)=O	1	9.2*	0	-1	0	-5%
C[C@H](CO)N1C[C@H](C)[C@H](CN(C)S(C)(=O)=O)Oc2ccc(NC(=O)Nc3cccc4ccccc34)cc2C1=O	.	-9	.	.	.	.
O=C(C[C@@H]1C=C[C@@H](NC(=O)Nc2ccccc2F)[C@@H](CO)O1)NCc1ccc(-c2ccccc2)cc1	.	-18	.	.	.	.
c1ccc(-c2nnc(-c3ccccn3)nn2)nc1	-11	74*	-2	-5	1	-33%
Cc1[nH]n(-c2ccccc2)c(=O)c1/C=N/NC(=O)c1cccc(F)c1	26	58*	-6	-33	0	43µM*
COCCn1c(N)c(C(=O)NCc2cccs2)c2nc3ccccc3nc21	32	51*	5	-1	0	-25%
O=C(COC(=O)c1ccc([N+](=O)[O-])s1)NCc1ccccc1	12	26*	1	-2	0	-3%
Cc1ccccc1-n1c(SCC(=O)Nc2ccc3c(c2)OCO3)nnc1-c1ccccn1	16	61*	-3	-20	0	-31%
COc1ccc(NC(=O)CSc2nnc(-c3ccccn3)n2N)cc1	3	55*	0	2	0	-34%
CCCCCCNc1cc2n(c(=O)n1)CCc1cc(OC)c(OC)cc1-2	46	58*	1	14	0	-30%
Cc1[nH][nH]c(=O)c1C(c1ccc(Cl)cc1)c1c(C)[nH][nH]c1=O	10	18*	1	4	0	5%
COc1ccc(C(=O)OC(C)CN2CCOCC2)cc1 (configuration not stated)	-2	1	2	-3	0	.
COc1cc(/C=N/Nc2nn3cnnc3c3ccccc23)ccc1O	-14	50*	0	-21	0	-30%
FC(F)(F)c1cnc(C(c2ccccn2)c2ncn[nH]2)c(Cl)c1 (configuration not stated)	35	62*	-3	-4	0	58µM*
CC(=O)c1ccc(Nc2nc(C(N)C3CCCCC3)cs2)cc1 (configuration not stated)	-10	.	-3	7	2	.
Cc1nnc(SCC(=O)Nc2nnc(-c3ccccc3)o2)s1	-4	56*	1	30	0	-31%
SMILES	Cardio protect	ARNT-TACC3 inh	Glyco luc inh	Vif imaging	aDG glyco up	ARNT Alpha ctr
C[C@H]1CN([C@@H](C)CO)C(=O)Cc2cc(NC(=O)CCC(F)(F)F)ccc2O[C@@H]1CN(C)C(=O)Nc1ccc(C(F)(F)F)cc1	.	-5	.	.	.	.
CC[C@]12c3[nH]c4ccccc4c3CCN1C(=O)C(CC(=O)NCCc1ccccn1)C[C@@H]2C(=O)N1CCN(C(=O)C2CC2)CC1 (some centres not stated)	14	-1	2	.	1	.
CO[C@@H]1CN(C)C(=O)c2ccc(NC(C)=O)cc2OC[C@@H](C)N(CC2CC2)C[C@@H]1C	.	-8	.	.	.	.
C[C@H]1CN([C@@H](C)CO)C(=O)c2cc(C#CCc3ccccc3)cnc2O[C@@H]1CN(C)Cc1cccnc1	.	-2	.	.	.	.
COc1ccc(C(=O)Nc2nc3ccccc3[nH]2)cc1S(=O)(=O)N1CCOCC1	6	51*	-5	-20	0	-29%
Cc1ccc2nc3c(c(N)c2c1)CCN3C	3	10	15	-10	0	.
COc1cc(NC(=O)COc2ccccc2Cl)ccc1NC(=O)c1cccs1	17	6	-2	0	1	.
CCc1c(C)sc(NC(=O)C2CC(c3c(F)cccc3Cl)=NO2)c1C#N (configuration not stated)	-4	+	1	-7	0	3%
O=S(=O)(N[C@@H]1CC[C@H](CCn2cc(-c3ccccn3)nn2)O[C@H]1CO)c1cccc(F)c1	.	84*	.	.	.	44µM*
CC(C)NC(=O)Nc1ccc2c(c1)C(=O)N([C@@H](C)CO)C[C@@H](C)[C@@H](CN(C)C(=O)Nc1cccc3ccccc13)OCCCC[C@@H](C)O2	.	29	.	.	.	.
Cc1ccccc1-c1cnc2c(c1)C(=O)N([C@H](C)CO)C[C@@H](C)[C@@H](CN(C)C(=O)c1ccc(F)cc1)O2	.	2	.	.	.	.
CN(C)CCCNc1cc(O)c2ncccc2c1	-17	64*	0	2	0	6.2µM*
CC(C)NC(=O)N1[C@@H](CO)[C@@H]2c3ccccc3N(C(=O)Nc3ccc(F)cc3)C[C@@H]21	.	3	.	.	.	.
C[C@H](NC(=O)C[C@H]1C[C@H]2c3cc(NC(=O)C4CCC4)ccc3O[C@H]2[C@@H](CO)O1)c1ccccc1	.	-6	.	.	.	.
COc1ccc(NC(=O)CCC(=O)N/N=C/c2ccncc2)cc1	6	-2	2	1	0	.
O=C(CN1C(=O)C2CCCCC2C1=O)Nc1nc(-c2ccc(F)cc2)cs1 (configuration not stated)	38	-13	-1	-6	0	.
C[C@H]1CN([C@@H](C)CO)C(=O)c2cccc(NC(=O)c3nc4ccccc4s3)c2O[C@@H]1CN(C)C(=O)Nc1ccc(F)cc1	.	-14	.	.	.	.
CC(=O)NC(C)c1cc(Cl)c2cccnc2c1O (configuration not stated)	58*	52*	6	9	1	36µM*
c1ccc(-c2cccc(CNc3nc(-c4ccccn4)nnc3-c3ccccc3)c2)cc1	.	.	.	.	.	7.1µM*
COc1ccccc1C(=O)Nc1ccc2c(c1)C(=O)N(C)C[C@H](OC)[C@H](C)CN[C@H](C)CO2	.	-3	.	.	.	.
C[C@@H]1CN([C@H](C)CO)C(=O)c2cc(NC(=O)Nc3ccccc3)ccc2O[C@@H](C)CCCCO[C@@H]1CN(C)S(=O)(=O)c1cn(C)cn1	.	4	.	.	.	.
O=C(C[C@@H]1C[C@@H]2c3cc(NC(=O)C4CCOCC4)ccc3O[C@@H]2[C@H](CO)O1)NCc1cccnc1	.	55*	.	.	.	3%[42 µM]
CN(Cc1ccccc1)CC(O)COc1ccc(CNCc2nccn2C)cc1 (configuration not stated)	13	63*	-3	-3	1	-16%
Cn1c(NCc2ccco2)nc2c1c(=O)n(Cc1ccc(Br)cc1)c(=O)n2C	32	-6	-6	-5	0	.

Compound activity: PubChem, several laboratories
